L3MBTL1 inh – L3MBTL1 (human) inhibition; AlphaScreen L3MBTL1–H3K9me1 peptide binding; hit rate 0.66% among 230,000; Potency, µM (series often up to 57.1 µM), without a hit: top-dose activity, negative = inhibition, most hits filed as inhibitors; Q9Y468; note: nearly all actives have a fitted effect of over 60% in size
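L3MBTL1 (50 nM) pre-complexed 30 min with biotinylated H3(1-15)K9me1 peptide (75 nM), then compounds added for 30 min at room temperature; AlphaScreen streptavidin donor/nickel chelate acceptor beads (10 ug/mL final) read after 30 min dark incubation.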
APE1 inh-1 – inhibitors of human APE1 endonuclease. hit rate 0.35% among 350,000. AID 2517. P27695. recombinant APE1, TAMRA/BHQ-2 abasic DNA cleavage fluorescence. Potency, µM (highest dose often 65.8 µM), for inactives: at the highest dose activity change, negative = inhibition, most hits filed as inhibitors;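 note: plate controls were vehicle for no effect and reference inhibitor for full effect; nearly all actives have a fitted effect of over 55% in size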
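Kinetic fluorescence read (525 ex/598 em nm, three reads 60 s apart) of AP-site incision; signal = third minus first read. Enzyme 0.75 nM, dual-labelled THF duplex 50 nM, compound preincubation 15 min RT.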
KDM4E inh – blocks human JMJD2E demethylase activity | B2RXH2 | JMJD2E catalytic domain, FDH-coupled NADH fluorescence (FDH is formaldehyde dehydrogenase) | Potency, µM (doses to about 57.1 µM), inactives show at the highest dose activity change, negative = inhibition, hits mostly inhibitors | hit rate 1.6% among 230,000 | AID 2147; active = well fitted inhibition curve with a large enough effect, not every such curve was filed as active; inconclusive = small, poorly fitted or top-dose-only effect, or another doubt; inactive = no such curve, though single readings can be large or run the other way;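 note: 0% = wells with enzyme and -100% = buffer wells without enzyme; nearly all actives have a fitted effect of over 50% in size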
Target sequence (B2RXH2 1-337 limits assumed): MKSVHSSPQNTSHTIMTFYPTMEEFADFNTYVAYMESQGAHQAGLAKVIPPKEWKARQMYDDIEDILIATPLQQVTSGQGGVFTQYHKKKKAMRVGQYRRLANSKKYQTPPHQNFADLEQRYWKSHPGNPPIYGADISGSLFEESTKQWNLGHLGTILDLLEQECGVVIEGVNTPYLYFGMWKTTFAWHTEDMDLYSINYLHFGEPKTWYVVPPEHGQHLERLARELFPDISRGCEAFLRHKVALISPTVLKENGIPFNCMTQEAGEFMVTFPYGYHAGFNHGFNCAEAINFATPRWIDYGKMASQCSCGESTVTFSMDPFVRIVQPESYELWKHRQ
RGS12 GoLoco inh – blocks human Gai1 binding to RGS12 GoLoco peptide, red readout; P63096; Potency, µM (series often up to 61.6 µM), without a hit: at the top dose activity, negative = inhibition, most hits filed as inhibitors; hit rate 0.44% among 230,000; AID 880; Gai1:RGS12 GoLoco peptide FP, rhodamine, 10 min; active = well fitted inhibition curve with a large enough effect, not every such curve was filed as active; inactive = no such curve, though single readings can be large or run the other way; note: nearly all actives have a fitted effect of over 30% in size
BLM inh – inhibitors of human Bloom syndrome helicase BLM | P54132 | Potency, µM (top dose mostly 56.1 µM), for the others: at the top dose activity change, negative = inhibition, actives largely listed as inhibitors | hit rate 0.2% among 350,000 | recombinant BLM DNA unwinding, fluorescence dequenching;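 note: plate controls were vehicle for no effect and no enzyme for full effect; nearly all actives have a fitted effect of over 35% in size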
RECQ1 helicase – inhibitors of human RECQ1 DNA helicase; hit rate 0.54% among 240,000; RECQ1 DNA unwinding, red fluorescence kinetic read; P46063; AID 2549; Potency, µM (highest dose often 57.3 µM), inactives show at the top dose activity, negative = inhibition, most hits filed as inhibitors;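 note: plate controls were vehicle for no effect and no enzyme for full effect; nearly all actives have a fitted effect of over 30% in size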
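RECQ1T1 50 nM; forked duplex (20 bp + 30-nt ss tails) 200 nM, ATP 2 mM final; pH 8.0, 2 mM MgCl2, 2.5 ug/ml poly(dI-dC); 15 min compound preincubation; discontinuous kinetic read over 2 h at RT.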
DNA dye displace – displaces fluorescent dye from DNA, flagging APE1 artifacts; DNA fluorescent dye displacement counterscreen, fluorescence; AID 2564; Potency, µM (titrated, usually from 28.5 µM), inactives show at the top dose activity change, negative = inhibition, most hits filed as inhibitors; shares compounds with APE1 inh-1; hit rate 7% among 480;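 note: loss of thiazole orange fluorescence as the dye is displaced from duplex DNA; 0% = ThO with dsDNA and no compound and -100% = ThO without dsDNA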
EndoIV counter – Endo IV (E. coli) inhibition counter-screen; E. coli Endo IV, fluorogenic AP-site DNA cleavage; shares compounds with APE1 inh-1; Potency, µM (titrated, usually from 27.1 µM), for the others: at the highest dose activity change, negative = inhibition, actives largely listed as inhibitors; hit rate 4% among 560;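 note: plate controls were uninhibited enzyme wells for no effect and no enzyme buffer wells for full effect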
APE1 inh-2 – APE1 (human) endonuclease inhibition, confirmation | shares compounds with APE1 inh-1 | purified APE1, fluorogenic abasic-site DNA cleavage | Potency, µM (highest dose often 57.1 µM), for inactives: at the highest dose activity change, negative = inhibition, usual class: inhibitors | hit rate 44% among 750; note: nearly all actives have a fitted effect of over 30% in size
APE1 FP inh – APE1 (human) DNA binding inhibition, fluorescence polarization; shares compounds with APE1 inh-1; APE1 binding to TAMRA-labelled double-stranded DNA, fluorescence polarization displacement; Potency, µM (top dose mostly 28.5 µM), for inactives: top-dose activity, negative = inhibition, most hits filed as inhibitors; hit rate 7% among 480
* hit, by the source's call; [ ] = dose if it differs, or a comment. The full list was thinned out, with hits kept by preference. Unless noted, calls come from the whole dose curve; as a rule, active = well fitted curve in the direction sought with a large enough effect; inconclusive = small, poorly fitted or top-dose-only effect, or another doubt; inactive = no such curve, though single readings can be large; an effect the other way counts as inactive or inconclusive. Unless noted, % is set by controls: 0 for no effect and ±100 for the full control effect; potency is the fitted concentration of half-maximal effect.

How did CC(C(=O)O)N1C(=O)/C(=C/C=C/c2ccco2)SC1=S (stereo not drawn) do in these assays?
L3MBTL1 inh: 1.1µM*; APE1 inh-1: 2.8µM*; KDM4E inh: 0.89µM*; RGS12 GoLoco inh: -7%; BLM inh: inconclusive; RECQ1 helicase: 6.3µM*; DNA dye displace: 7%; EndoIV counter: 97%; APE1 inh-2: 0.89µM*; APE1 FP inh: 13µM*

Results for Cn1nc([N+](=O)[O-])nc1S(C)(=O)=O ?
L3MBTL1 inh: -8%; APE1 inh-1: inconclusive; KDM4E inh: 4%; RGS12 GoLoco inh: -1%; BLM inh: -2%; RECQ1 helicase: -15%; DNA dye displace: -1%; EndoIV counter: 0%; APE1 inh-2: inconclusive; APE1 FP inh: -2%

What do the screens show for `Cc1c(-c2ccc(Cl)cc2)oc(=O)c2c(N)n(-c3ccccc3)nc12`?
L3MBTL1 inh: -2%; APE1 inh-1: -7%; KDM4E inh: inconclusive; RGS12 GoLoco inh: 0%; BLM inh: inconclusive; RECQ1 helicase: -10%; APE1 inh-2: inconclusive

Results for COc1ccc(-c2nc(CN3CCC(C(=O)NCCCN4CCN(c5ccccc5F)CC4)CC3)c(C)o2)cc1OC ?
BLM inh: 23%

What do the screens show for `CN=c1scc(-c2ccccc2F)n1/N=C/c1ccc[nH]1`?
APE1 inh-1: 35µM*; KDM4E inh: -8%; RGS12 GoLoco inh: 31%; BLM inh: -7%; RECQ1 helicase: inactive; DNA dye displace: 17%; EndoIV counter: 6%; APE1 inh-2: inconclusive; APE1 FP inh: -34%

Results for O=C(CSc1nnc(-c2cccc(S(=O)(=O)N3CCCC3)c2)n1-c1ccccc1)Nc1ccc(C(=O)O)cc1 ?
APE1 inh-1: -2%; KDM4E inh: 3%; RGS12 GoLoco inh: 1%; BLM inh: inconclusive; RECQ1 helicase: -13%; APE1 inh-2: inconclusive

Results for Cc1cc(/C=N/NC(=O)c2cccc(N(C)C)c2)c(C)n1-c1cc(C(=O)O)cc(C(=O)O)c1 ?
APE1 inh-1: 28µM*; KDM4E inh: 25µM*; RGS12 GoLoco inh: 1%; BLM inh: 4%; RECQ1 helicase: inactive; DNA dye displace: -8%; EndoIV counter: 8%; APE1 inh-2: inconclusive; APE1 FP inh: -5%

What do the screens show for `COc1ccccc1OCC(O)Cn1c(=N)n(Cc2ccccc2)c2ccccc21` (stereo not drawn)?
L3MBTL1 inh: -4%; APE1 inh-1: 3%; KDM4E inh: -7%; RGS12 GoLoco inh: 7%; BLM inh: 5%; RECQ1 helicase: -10%

Results for COC(=O)c1cc2oc3ccccc3c2n1Cc1ccccn1 ?
APE1 inh-1: inconclusive; KDM4E inh: inconclusive; RGS12 GoLoco inh: -10%; BLM inh: -2%; RECQ1 helicase: -3%; DNA dye displace: -9%; EndoIV counter: 2%; APE1 inh-2: -2%[24.4 µM]; APE1 FP inh: 8%

What do the screens show for `O=C(Nc1cccc(S(=O)(=O)N2CCOCC2)c1)C1CCCCN1S(=O)(=O)c1ccccc1` (stereo not drawn)?
L3MBTL1 inh: -7%; APE1 inh-1: -9%

High-throughput results (PubChem)
